SMN2 splice enh – increases expression of the SMN2 splice variant; HEK293 SMN2-luciferase splicing reporter, luminescence, 30-36 h; Potency, µM (series often up to 46.1 µM), most hits filed as activators; hit rate 2.8% among 210,000; AID 1458; also: nearly all actives have a fitted effect of over 55% in size
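HEK293 cells carry an SMN2 […]–luciferase reporter in which exon 7 inclusion puts luciferase in frame. Cells were plated 10-12 h before compound addition, then incubated 30-36 h at 37C. ONE-Glo luminescence was read; sodium butyrate at 4.5 mM final served as control.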
Rab9 prom act – activators of Rab9 promoter. Huh7 Rab9 promoter-luciferase reporter, luminescence, 24 h. Potency, µM (highest dose often 9.22 µM), hits mostly activators. hit rate 2.8% among 320,000. AID 485297; also: nearly all actives have a fitted effect of over 60% in size
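Huh7 cells stably carrying a Rab9 promoter-luciferase reporter, 1500 cells per well in OP-MEM I with 10% FBS, treated with compound 24 hours at 37C. Luciferase activity read by luminescence after 10 minutes with Amplite reagent.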
ELG1 DNA repair – ELG1-dependent DNA repair inhibition. HEK293T ELG1-luciferase reporter, luminescence, 16 h; DNA damage induced by 5-fluorouridine. Potency, µM (top dose mostly 46.1 µM), most hits filed as inhibitors. hit rate 2.3% among 330,000. AID 504467; also: nearly all actives have a fitted effect of over 55% in size
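Quantitative HTS, concentration-response format. 2,000 cells/well co-treated with 5-fluorouridine and compound, 16 hr in 5% CO2 at 37 °C; ONE-Glo luminescence read after 30 min.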
NPC1 promoter act – activates the NPC1 promoter; Huh7 NPC1 promoter luciferase reporter, 24 h; Potency, µM (highest dose often 9.22 µM), hits mostly activators; hit rate 2.4% among 320,000; AID 485313; also: nearly all actives have a fitted effect of over 60% in size
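Compounds in DMSO were transferred onto Huh7 NPC1-luciferase reporter cells pre-incubated 2 h; after 24 h at 37 °C, Amplite reagent was dispensed and luminescence recorded 10 min later.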
FLuc modulator – inhibits or activates purified firefly luciferase, miR-21 counter-screen. AID 588342. P08659. Potency, µM (series often up to 57.5 µM), hits mostly inhibitors. purified FLuc, Km substrates, luminescence inhibition. hit rate 6.9% among 360,000; also: nearly all actives have a fitted effect of over 55% in size
Target sequence (P08659 whole entry, looked up): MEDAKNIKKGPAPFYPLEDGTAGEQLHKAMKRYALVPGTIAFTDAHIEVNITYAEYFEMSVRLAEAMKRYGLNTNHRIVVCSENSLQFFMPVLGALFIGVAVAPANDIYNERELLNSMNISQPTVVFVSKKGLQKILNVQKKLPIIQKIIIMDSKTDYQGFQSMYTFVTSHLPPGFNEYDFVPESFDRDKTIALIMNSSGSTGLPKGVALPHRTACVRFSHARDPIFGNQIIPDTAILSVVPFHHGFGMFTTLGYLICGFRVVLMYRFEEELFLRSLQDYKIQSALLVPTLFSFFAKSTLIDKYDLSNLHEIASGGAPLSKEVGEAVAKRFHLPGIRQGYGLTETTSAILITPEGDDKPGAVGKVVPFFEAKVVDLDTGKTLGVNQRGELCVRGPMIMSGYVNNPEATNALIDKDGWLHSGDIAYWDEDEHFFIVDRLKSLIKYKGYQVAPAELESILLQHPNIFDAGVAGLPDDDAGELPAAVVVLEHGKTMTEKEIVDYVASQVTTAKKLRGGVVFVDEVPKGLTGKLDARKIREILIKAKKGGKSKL
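Purified P. pyralis luciferase, 10 nM final, with Km-level 10 uM D-luciferin and 10 uM ATP in 50 mM Tris acetate pH 7.5, 10 mM Mg acetate, 0.01% Tween-20, 0.05% BSA; 6-point qHTS titration about 60 µM downward; luminescence read.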
ELG1 genotoxic – induces genotoxicity in HEK293T cells with luciferase-tagged ELG1 | HEK293T ELG1-luciferase reporter, luminescence, 16 h | Potency, µM (doses to about 46 µM), most hits filed as activators | hit rate 1.3% among 330,000 | AID 504466; also: nearly all actives have a fitted effect of over 60% in size
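Quantitative HTS format in 1536-well plates. HEK293T ELG1-luciferase reporter cells receive test compound and are incubated 16 hr at 37 °C, 5% CO2; ONE-Glo added, 30 min room temperature, then luminescence read.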
Numbers stand for hits; – = inactive; ? = inconclusive; · = not tested or not shown; [ ] = dose if it differs, or a comment. Only some compounds are listed: those with a hit (about 9.2% of all), similar ones and a draw of the others. Calls follow the shape of the dose curve; as a rule, active = well fitted curve in the direction sought with a large enough effect; inconclusive = small, poorly fitted or top-dose-only effect, or another doubt; inactive = no such curve, though single readings can be large; an effect the other way counts as inactive or inconclusive.

SMILES | SMN2 splice enh | Rab9 prom act | ELG1 DNA repair | NPC1 promoter act | FLuc modulator | ELG1 genotoxic
CCc1nnc(SCC(=O)Nc2ccc(F)cc2F)c2cc3sc(C)cc3n12 | · | · | · | · | – | ·
Cc1ccc2c(c1)N=C(c1ccc(F)cc1)CO2 | – | 3.2µM | ? | 4µM | 4.3µM | ?
COc1cc(C(=S)N2CCCC2)ccc1OS(=O)(=O)c1ccc(NC(C)=O)cc1 | – | – | ? | – | – | –
O=C(Nc1ncc(Cc2cccc(Cl)c2)s1)C1CCCO1 (stereo not given) | – | ? | ? | ? | 19µM | –
CC(=O)Nc1nonc1-c1nnc(SCC(=O)Nc2ccccc2Cl)n1C | · | · | · | · | – | ·
Nc1c(N=Nc2ccccc2F)c(=O)[nH]n1-c1ccccc1 | – | ? | ? | ? | 3.8µM | ?
NC(=O)CN(c1ccc([N+](=O)[O-])cc1)S(=O)(=O)c1ccccc1 | · | – | – | – | – | –
COc1cccc(-c2noc(-c3ccc(Br)o3)n2)c1 | 22µM | 1.4µM | ? | 2.5µM | 3µM | ?
Cc1cc(NC(=O)C(C)Oc2ccc(Cl)cc2Cl)no1 (stereo not given) | · | – | ? | – | 24µM | –
O=[N+]([O-])c1ccc(Cl)c(S(=O)(=O)Nc2cccc(-c3ccc(N4CCOCC4)nn3)c2)c1 | · | ? | ? | ? | 2.4µM | 10µM
COc1ccc(-c2nnc3sc(-c4ccco4)nn23)cc1OC | – | – | – | – | – | ?
CCOC(=O)c1sc(NC(=O)c2ccc(OC)cc2)nc1C | – | – | ? | – | ? | ?
Cn1cccc1C(=O)NCCc1ccccc1 | · | 0.5µM | ? | 0.4µM | 4.8µM | 2.3µM
CN1CCS/C1=C/C=C1\SC(=S)N(CC(=O)O)C1=O | · | – | – | – | 15.1µM | –
Cc1ccc(Cc2cnc(NC(=O)c3ccco3)s2)cc1 | 13µM | 0.63µM | ? | 0.63µM | 0.85µM | 1.8µM
Cc1ccc(NS(=O)(=O)c2ccc(Cl)c(C(=O)Nc3ccccc3-c3nc4ccccc4[nH]3)c2)cc1C | – | – | 9.2µM | – | – | –
COC(=O)c1ccc(NC(=O)CSc2nc3cc4ccccc4cc3[nH]2)cc1 | – | · | · | · | – | ·
N=C1/C(=C\c2ccc(OC(=O)c3ccco3)cc2)C(=O)N=C2SC=NN12 | ? | – | – | – | 15µM | –
CC(C)c1ccc(/C=C/C(=O)NC2=NCCS2)cc1 | 1.78µM | 0.316µM | ? | 0.316µM | 1.35µM | ?
Cc1ccc(C#CC[N+]2(CC#Cc3ccc(C)cc3)CCCCC2)cc1 | – | – | 12µM | – | – | –
CC1=[N+]([O-])C(C)(C)N(O)C1(C)C | · | – | – | – | – | –
CCOc1ccc(CN(CC)C(=O)Cc2c[nH]c3ccccc23)cc1OC | · | – | – | – | – | –
CCOC(=O)C(=CNc1ccc(N2CCOCC2)cc1)C(=O)OCC | · | – | – | – | – | –
O=C(/C=C/c1ccccc1[N+](=O)[O-])OCC(=O)c1ccccc1 | – | – | – | – | 24µM | –
COc1cccc(/C=N/NC(=O)c2ccc3nc[nH]c3c2)c1 | · | – | ? | – | 15µM | –
SMILES | SMN2 splice enh | Rab9 prom act | ELG1 DNA repair | NPC1 promoter act | FLuc modulator | ELG1 genotoxic
Cc1ccc(C(=O)Cn2nnc3ccccc32)cc1 | ? | 1.6µM | ? | 1.4µM | 5.4µM | ?
CCCCN(C)CCCNC(=O)c1cn(C)c2ccc(S(=O)(=O)N(C)C3CCCCC3)cc2c1=O | · | – | – | – | – | –
O=C(Nc1ccc(F)cc1F)c1ccc(S(=O)(=O)NCc2ccco2)cc1 | · | · | – | · | · | –
CCC(C)Cn1c(/C=C/c2ccccc2)nc2ccccc21 (stereo not given) | – | · | · | · | 6.7µM | ·
CS(=O)(=O)N1CCN(c2nc3ccc(Cl)cc3s2)CC1 | · | ? | ? | ? | ? | –
CCC(=O)OCn1nnc2ccccc2c1=O | – | – | – | – | – | –
Cc1c(CC(=O)NCC(=O)O)c(=O)oc2cc3oc4c(c3cc12)CCCC4 | · | –[1.84 µM] | – | – | 15µM | –
